PLK1 PBD inh = qHTS for Inhibitors of PLK1-PDB (polo-like kinase 1 - polo-box domain): Primary Screen | AID 720504, 2013 | Serine/threonine-protein kinase PLK1 (Homo sapiens), P53350 | Potency, µM, without a hit: max response, negative = inhibition, hits mostly inhibitors | 360,000 tested, 2.8% active | Plk1 PBD binding of FITC phosphopeptide, fluorescence polarization; note: series mostly up to about 57 µM; % is set by controls: 0 for no effect and ±100 for the full control effect; nearly all actives have a fitted effect of over 65% in size
BAZ2B inh = qHTS Assay for Inhibitors of BAZ2B | AlphaScreen BAZ2B-H3K14Ac peptide displacement | Potency, µM (highest dose often 114 µM), for inactives: top-dose activity change, negative = inhibition, actives largely listed as inhibitors | 360,000 tested, 4.4% active | Bromodomain adjacent to zinc finger domain protein 2B (Homo sapiens), Q9UIF8 | AID 504333, 2011; note: % is set by controls: 0 for no effect and ±100 for the full control effect; nearly all actives have a fitted effect of over 60% in size
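AlphaScreen displacement of biotin-H3(5-23)K14Ac peptide (50 nM final) from BAZ2B (50 nM final) in PBS pH 7.4, 0.01% Tween-20; complex preformed 30 min RT, then compounds (top 110 uM) 30 min RT, beads 20 min dark.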
JMJD2A Tudor = qHTS Assay for Inhibitors of JMJD2A-Tudor Domain; Lysine-specific demethylase 4A (Homo sapiens), O75164; AlphaScreen JMJD2A-Tudor / H3K4me3 peptide binding; Potency, µM (highest dose often 114 µM), without a hit: at the highest dose activity change, negative = inhibition, usual class: inhibitors; 390,000 tested, 4.4% active; AID 504339, 2011; note: % is set by controls: 0 for no effect and ±100 for the full control effect; nearly all actives have a fitted effect of over 50% in size
HP1b chromo inh = HTS for Inhibitors of HP1-beta Chromodomain Interactions with Methylated Histone Tails; AlphaScreen HP1-beta / biotin-H3K9me3 peptide binding; Potency, µM (top dose mostly 114 µM), for the others: at the top dose activity change, negative = inhibition, actives largely listed as inhibitors; 390,000 tested, 0.56% active; AID 540317, 2011; note: nearly all actives have a fitted effect of over 70% in size
Target sequence (P83916 whole entry, looked up): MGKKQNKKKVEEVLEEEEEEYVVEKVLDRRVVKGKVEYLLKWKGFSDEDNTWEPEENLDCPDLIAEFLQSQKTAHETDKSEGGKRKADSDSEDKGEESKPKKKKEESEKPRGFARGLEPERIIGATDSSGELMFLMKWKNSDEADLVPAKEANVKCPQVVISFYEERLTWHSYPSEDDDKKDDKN
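Compound inhibition of the preformed complex between 50 nM HP1-beta and 50 nM biotinylated H3K9me3 peptide was read by AlphaScreen. Buffer was PBS pH 7.4 with 0.01% Tween-20. Incubations ran 30 min at room temperature, with 10 ug/mL donor/acceptor beads.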
G9a block = qHTS Assay for Inhibitors of Histone Lysine Methyltransferase G9a. G9a H3K9 monomethylation, AlphaScreen, 2 h. 350,000 tested, 8.8% active. Potency, µM (highest dose often 102 µM), inactives show top-dose activity, negative = inhibition, actives largely listed as inhibitors; note: % is set by controls: 0 for no effect and ±100 for the full control effect; nearly all actives have a fitted effect of over 75% in size
Target sequence (Q96KQ7 913-1193 limits assumed): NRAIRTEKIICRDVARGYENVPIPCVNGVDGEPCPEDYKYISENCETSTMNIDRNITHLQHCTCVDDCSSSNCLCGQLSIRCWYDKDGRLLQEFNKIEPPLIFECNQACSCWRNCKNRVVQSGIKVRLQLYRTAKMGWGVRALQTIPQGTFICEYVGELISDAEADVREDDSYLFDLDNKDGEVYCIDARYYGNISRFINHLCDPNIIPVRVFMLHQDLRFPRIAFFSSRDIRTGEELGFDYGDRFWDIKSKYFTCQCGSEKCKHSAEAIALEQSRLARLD
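Enzyme 20 nM + cpd, 15 min RT; add b-H3K9 pep 500 nM / SAM 20 uM; 2 h RT; anti-H3K9me1 Ab 0.5 ug/mL + SA donor / anti-rabbit acceptor beads 20 ug/mL each, 10 min; AlphaScreen read.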
ALOX12 inh = Primary qHTS assay for inhibitors of human arachidonate 12S-lipoxygenase (ALOX12): Round 2 | purified 12hLO, xylenol orange hydroperoxide absorbance | AID 1671190, 2021 | 580,000 tested, 1.1% active | Potency, µM (series often up to 108 µM), for inactives: top-dose activity change, negative = inhibition, actives largely listed as inhibitors; note: % is set by controls: 0 for no effect and ±100 for the full control effect
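Purified human 12hLO at 150 nM in 25 mM Hepes, 0.01% Triton X-100, pH 7.0, preincubated 15 min at room temperature with compound. Reaction started with 40 uM arachidonic acid, 30 min at room temperature. Hydroperoxide measured by Fe-xylenol orange, 573/405 nm absorbance ratio.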
Starred values were filed as active, the others as inactive; ? = inconclusive; · = no result shown; ! = not confirmed by another sample; [ ] = remark or other dose. An excerpt weighted towards active compounds, which were near 9% of everything screened. Calls come from the whole dose curve; as a rule, active = well fitted curve in the direction sought with a large enough effect; inconclusive = small, poorly fitted or top-dose-only effect, or another doubt; inactive = no such curve, though single readings can be large; an effect the other way counts as inactive or inconclusive. Potency is the fitted concentration of half-maximal effect.

SMILES	PLK1 PBD inh	BAZ2B inh	JMJD2A Tudor	HP1b chromo inh	G9a block	ALOX12 inh
c1coc(CNc2nc(-c3cccs3)nc3ccccc23)c1	·	·	-29.9%	·	·	·
Cn1c(-c2ccc(Br)cc2)cc2ccccc21	·	·	·	·	·	13.6%
Cc1ccc(S(=O)(=O)N2CCOCC2)cc1NC(=O)CNCc1ccccn1	-13.8%	31.6µM*	-12.5%[11.4 µM]	83.4%	0.9%[12.7 µM]	15.2%
Cc1cc(C)n2nc3nc(N4CCCC4)nc(-c4ccccc4)c3c2n1	-12.5%	18.6%	9.3%	50.5%	-2.9%[12.7 µM]	·
N#Cc1ccsc1NC(=O)CN(Cc1ccccc1)Cc1ccccc1	-9.9%	-0.2%	12.1%	67.4%	84.9%[59 µM]	16.1%
COc1cccc(CN2CCC3(Cc4ccccc4NC3=O)C2)c1 (stereo not given)	·	·	·	·	·	39.8µM*
CC(C)(C)OC(=O)N1CC(c2ccccc2)C1	·	·	·	·	·	1.4%[12.5 µM]
CCOc1cccc(/C=N/NC(=O)c2ccc3c(c2)OCCO3)c1O	?	3.7%	?	-14.9%[57 µM]	-6.2%	-15.8%
COc1cccc(SCc2noc(C(=O)NC(C)C)c2C(=O)NC(C)C)c1	-8.4%	-1.3%	-3.5%	31.6%	24.8%[2.33 µM]	1.5%
COc1cccc(NC(=O)CN(C)C(=O)[C@@H]2CCCN2C(=O)c2cccs2)c1	-8.4%	·	-10.6%	44.6%	·	26.5%
O=C(CN1CC2CC(C1)[C@H]1CCCC(=O)N1C2)NCCCN1CCCc2ccccc21 (stereo not given in full)	·	·	·	·	·	147.0%
CCn1nc(C)c(Br)c1C(=O)Sc1ccccc1Cl	13.4µM*	25.6%	77.6%	127.8%	130.7%	0.0%
CCCCN1CCCc2cc(CN(CCCN3CCOCC3)C(=O)Nc3ccc(CC)cc3)ccc21	·	?	7.94µM*	-12.8%	8.91µM*	?
COc1ccc(CC(=O)NCC(=O)N/N=C/c2ccco2)cc1	1.5%	-4.3%	-0.7%	42.1%	0.1%[59 µM]	12.8%
Cc1ccc(Nc2c(-c3ccc(N4CCOCC4)cc3)nc3cnccn23)cc1	-2.1%	?	-20.3%	14.4%	?	0.0%
Cc1cc(=O)[nH]c(SCc2nnc(-c3ccccc3)o2)n1	-7.5%	1.6%	-4.4%	30.6%	7.94µM*	-3.0%
CCCn1c(NCc2ccc(N(C)C)cc2)nc2ccccc21	0.6%	?	?	-13.6%	50.1µM*	9.4%
CCOC(=O)c1cnc2ccc(OC)cc2c1Nc1ccc(OC)cc1	·	·	·	·	·	-0.4%
O=C(Oc1cccc2cccnc12)c1cccc(N2C(=O)C3C4CCC(C4)C3C2=O)c1 (stereo not given)	-20.8%	10µM*	70.8µM*	-4.4%	0.794µM*	-4.6%
CC(=O)C1=C(Nc2ccc(C)cc2)CC(C)(O)C(C(C)=O)C1c1ccco1 (stereo not given)	-6.9%	79.4µM*	-15.7%	2.0%	-8.0%[12.7 µM]	?
CCC/C(=C1/C(=O)CC(C)(C)C(C(=O)OC)C1=O)N1CCCC1 (stereo not given)	-12.9%	-9.6%	-25.5%	18.6%	70.8µM*	?
COc1ccc(C(CC(=O)N2CCCC(C)C2)c2c(OC)cc(OC)c3ccc(=O)oc23)cc1 (stereo not given)	6.4%	0.6%	-24.1%	7.6%	-14.6%[59 µM]	1.3%
C[C@]12C(=O)N(c3ccc(Br)cc3)C(=O)N1[C@@H]1c3ccccc3OC[C@@H]1[C@H]2c1ccccc1	-5.0%	-8.9%	-24.8%	9.1%	·	1.9%
N[C@H](CO)C(=O)O	·	·	·	·	11.9µM*!	?
CCN(CC)C(=S)NC(=O)C12CC3CC(CC(C3)C1)C2	-9.0%	-10.6%	-5.4%	34.4%	-36.7%	-15.5%

Source: PubChem BioAssay
